# Assay results as given in PubChem BioAssay AID686979 (National Center for Advancing Translational Sciences (NCATS), 2013).
# Out of some 420,000 compounds screened, about 50,000 (12%) were called active. Inconclusive results (about 26%) are left out. Only a selection was taken, and actives are over-represented in it overall. Values without a mark were called inactive. Calls come from the whole dose curve; as a rule, active = well fitted inhibition curve with a large enough effect; inconclusive = small, poorly fitted or top-dose-only effect; inactive = flat fitted curve, though single readings scatter.
# Assay: qHTS for Inhibitors of human tyrosyl-DNA phosphodiesterase 1 (TDP1): qHTS in cells in presence of CPT; note: nearly all actives have a fitted effect of over 55% in size
# Settings: chicken DT40 Tdp1-/-;hTDP1 cells + 20 nM CPT, ATP luminescence, 48 h; series mostly up to 46.2 µM; activity change, negative = growth inhibition: at the top concentration
# How it was run: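 Chicken DT40 Tdp1-/- cells stably complemented with human TDP1 were seeded at 400 cells/well in medium containing 20 nM camptothecin, exposed to pin-transferred compounds, and grown at 37 °C for at least 48 hr. Viability was read as ATP luminescence.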
# % is set by controls: 0 for no effect and ±100 for the full control effect; potency is the fitted concentration of half-maximal effect.
Compound,"activity change, negative = growth inhibition",Potency
CN(C)S(=O)(=O)c1cccc(NC(=O)COC(=O)c2cc(=O)[nH]c(=O)[nH]2)c1,4.15%,
Cc1ccc(C)c(NC(=O)C(OC(=O)c2ccc(C)s2)c2ccccc2)c1 (stereo not given),-17.8%,
CCNC(=O)N1CCNC(=O)C1CC(=O)Nc1ccc(C(=O)OCC)cc1 (stereo not given),5.76%,
Cc1ccc(S(=O)(=O)c2cn(Cc3ccccc3)c3cc(N4CCCC4)c(F)cc3c2=O)c(C)c1,,20.6 µM (active)
N#C/C(=C(/O)COC(=O)COc1ccc(Cl)cc1)c1nc2ccccc2[nH]1,,4.11 µM (active)
COc1ccc(/C=N/Nc2nc(-c3ccc(C)cc3)c(C#N)c(=O)[nH]2)cc1,-1.12%,
CCCN(CCC)C(=O)C(Cc1ccccc1)NS(=O)(=O)c1ccc2c(c1)c(=O)n(C)c(=O)n2C (stereo not given),-14%,
C=CCc1ccccc1OCC(O)CN1CCN(CCO)CC1 (stereo not given),-1.41%,
NC(=O)c1ccc(NC(=O)COC(=O)c2c3c(nc4ccccc24)/C(=C\c2ccc4c(c2)OCO4)CCC3)cc1,,11.6 µM (active)
C=CCNC(=O)COC(=O)c1ccccc1C(=O)N(C)C1CCCCC1,-5.9%,
CC(=O)OCC(=O)C1(O)CCC2C3CC(C)C4=CC(=O)CCC4(C)C3C(O)CC21C (stereo not given),-6.1%,
CCCCCn1c(=O)[nH]c2cc(C(=O)Nc3ccc(F)cc3)ccc2c1=O,,20.6 µM (active)
CCCn1nc(C(=O)OCc2nc(N)nc(Nc3ccccc3C)n2)c2ccccc2c1=O,-16.3%,
Cn1c(CCc2ccccc2)nnc1SCC(N)=O,-1.76%,
COc1ccccc1C(=O)NCCC(=O)N(C)Cc1cccnc1,0.238%,
CC(=O)c1cccc(NC(=O)Nc2ccc(C)cc2)c1,4.63%,
Cc1c(C(=O)NCc2ccccc2)cnn1-c1ccccc1,-16.4%,
Cc1cnc(CNc2nc(-c3cccnc3)nc3ccccc23)cn1,-3.03%,
CSc1ccccc1C(=O)OCC(=O)N1CCN(C(C)=O)CC1,-0.484%,
Cc1ccc(NC(=O)Cn2cnc3nc4c(cc3c2=O)CCCC4)cc1Cl,-16%,
CCCc1[nH]nc2c1C(c1ccc(OC(=O)c3ccco3)cc1)C(C#N)=C(N)O2 (stereo not given),0.867%,
O=C(C1COc2ccccc2O1)N(Cc1cccnc1)c1nc2c(F)cc(F)cc2s1 (stereo not given),-18.9%,

Compound,"activity change, negative = growth inhibition",Potency
CC(=O)N1c2ccc(S(=O)(=O)N3CCCC(C(=O)Nc4cccc(Cl)c4)C3)cc2CC1C (stereo not given),,16.4 µM (active)
N#Cc1c(-c2ccccc2)c(-c2ccccc2)n[nH]c1=O,-27.2%,
O=C(Nc1cccc([N+](=O)[O-])c1)Nc1ccc(Cl)cn1,4.19%,
N#Cc1cccc(CN2CCC(=O)N(CCO)CC2)c1,4.69%,
COc1ccc(S(=O)(=O)N2CCOCC2)cc1NC(=O)COc1ccccc1,-1.42%,
O=C(NCCCn1ccnc1)C(=O)c1cn(CC(=O)N2CCCCCC2)c2ccccc12,0.0855%,
O=C(COC(=O)c1ccc(Oc2ccccc2)cc1)Nc1nnc(-c2ccccc2)o1,-23.6%,
O=C(CSc1nnnn1-c1ccccc1)NCc1ccco1,-15.8%,
CCCS(=O)(=O)NC(=O)C1(C)CCCN(C(=O)c2cccs2)C1 (stereo not given),9.56%,
NC(=O)c1ccccc1N=Cc1ccc2ccccc2c1,,20.6 µM (active)
OC(CN1C2=NCCCN2c2ccccc21)c1ccc(Br)cc1 (stereo not given),-29.8%,
CCCc1nn2c(=O)cc(CSCC(=O)Nc3cccc(C)c3)nc2s1,-12.7%,
O=C1/C(=C\c2ccc(O)cc2)CCC1CNc1ccc(Cl)cc1 (stereo not given),,4.61 µM (active)
CC1CCC2(CC1)NC(=O)N(CC(=O)NCc1ccco1)C2=O (stereo not given),2.42%,
CC1CCCC(C)N1C(=O)COC(=O)c1ccccc1C(=O)c1ccccc1 (stereo not given),-17.9%,
COCCNc1ccnc(-c2cccc(NS(C)(=O)=O)c2)n1,-0.332%,
Cc1ccc(S(=O)(=O)/N=C2\C=C(NS(=O)(=O)c3ccc(C)cc3)C(=O)c3ccccc32)cc1,,23.1 µM (active)
CCc1ccc(NC(=O)COC(=O)c2cccs2)cc1,1.08%,
CC(=O)c1cccc(-c2cnc3c(NC=O)cc(-c4ccccc4Oc4ccccc4)cn23)c1,,14.6 µM (active)
O=C(O)c1cc(S(=O)(=O)N(Cc2ccccc2)c2cccc(C(F)(F)F)c2)ccc1Cl,-1.49%,
C[C@H](CO)N1C[C@H](C)[C@@H](CN(C)Cc2ccc3c(c2)OCO3)OCc2cnnn2CCCC1=O,9%,
COc1ccccc1CNC(=O)C1CCN(C(=O)[C@@H]2Cc3ccccc3CN2)CC1,-4.36%,

Compound,"activity change, negative = growth inhibition",Potency
N#CCC(=O)NC1CCC(CC2CCC(NC(=O)CC#N)CC2)CC1 (stereo not given),-2.97%,
O=C(NCc1ccc2c(c1)OCO2)C(=O)NCC1OCCN1S(=O)(=O)c1ccc(F)cc1 (stereo not given),0.278%,
COc1ccc(Br)cc1S(=O)(=O)N1CCN=C1C,-2.21%,
Cc1ccc(CN(CC(=O)NCC2CCCO2)S(=O)(=O)c2ccc(C)cc2)cc1 (stereo not given),-0.912%,
O=C(CN1CCN(c2ccc(O)cc2)CC1)Nc1ccc(-c2ccccc2)cc1,-17.9%,
Cc1ccc(C(=O)NCCc2nnc(SCC(=O)Nc3cccc(C(=O)O)c3)n2C)cc1,0.587%,
COc1ccc(OC)c(/C(C)=N\NC(=O)c2cc3cc(Cl)ccc3n2C)c1,,5.8 µM (active)
O=C(Nc1ccccc1-c1ccccc1)c1ccccc1[N+](=O)[O-],-5.27%,
NC(=O)c1ccccc1N(Cc1ccccc1)S(=O)(=O)c1ccccc1,25.7%,
CC(=O)Nc1ccc(S(=O)(=O)Nc2cccc(NC(=O)C(C)(C)C)c2)cc1,-20.3%,
COc1ccc(S(=O)(=O)N2CCOC23CCN(S(=O)(=O)c2ccc([N+](=O)[O-])cc2)CC3)cc1,,11.6 µM (active)
CS(=O)(=O)Nc1ccc(C(=O)N2CCCC2)cc1,12.6%,
N#CC1=C(N)Oc2[nH]c(=S)[nH]c(=O)c2C12C(=O)Nc1ccccc12 (stereo not given),-39.3%,
Cc1cc(=O)oc2c1ccc1ccccc12,-4.42%,
CC1(C)NC(=O)N(CC(=O)Nc2ccc(-c3ccccc3)cc2)C1=O,-0.421%,
O=C(Nc1cccc(Br)c1)C1CC(=O)N(C2CCCC2)C1 (stereo not given),0.73%,
O=C(NCc1ccccn1)Nc1ccc(Cl)cc1,-13%,
CCC(c1nnnn1C1CCCC1)N(Cc1cccs1)Cc1cc2cccc(C)c2[nH]c1=O (stereo not given),,20.6 µM (active)
COc1ccc(/C=N/NS(=O)(=O)c2ccc(NC(C)=O)cc2)cc1,-22.2%,
CCC(C)Cn1c(O)cc2nn(-c3nc4ccccc4s3)c(=O)c-2c1C (stereo not given),,14.6 µM (active)
Nc1ccc2c(c1)C(O)c1ccc(Cl)cc1-2 (stereo not given),9.47%,
